“And” between values parts separate entries of the source, which are not always exact repeats. Equal values may be shown once. The full ranking holds about 13,000 compounds; the median of “IFI” is about 4, and the highest 2% start at about 17. Only a selection was taken, and the highest values are over-represented in it overall.

The nature of the test: GSK_TCMDC: Inhibition Frequency Index (IFI). The number of non-kinase HTS assays where a compound showed > 50 % inhibition, expressed as a percentage of the number of such assays in which the compound was tested. It is filed as functional.
Turning to `COC(C(=O)OCCC1CCCN1C)(c1ccccc1)c1ccccc1` (stereo not given), the IFI is 2.19%.
`COc1ccc(F)cc1-c1csc(N(c2ccc(F)cc2)C2CCNCC2)n1` displayed an IFI of 14.4%.
Consider `CC(Cc1ccc(OC2CCCCC2)cc1)NCC(O)c1cccc(Cl)c1` (stereo not given), for which the IFI was determined as 21.7%.
With `CC(Cc1ccc(OCCOc2ccccc2)cc1)NCC(O)c1cccc(C(F)(F)F)c1` (stereo not given) the figure was 2.9%; with `CN(c1cc(NC(=O)c2cccs2)ccn1)C1CCN(Cc2ccccc2)CC1`, 2.78%; with `CC(Cc1ccc(NC(=O)[C@H](C)NCCc2cccc(Cl)c2)cc1)NCCc1cccc(Cl)c1` (stereo not given in full), 9.35%.
With `O=C(/C=C/c1ccccc1Cl)NC1CCC(CN2C3CCC2CC(c2c[nH]c4ccccc24)C3)CC1` (stereo not given) the figure was 6.38%; with `Cc1ccc(CC(C)NC[C@H](O)c2cccc(Cl)c2)cc1` (stereo not given in full), 4.38% and 0.72%.
Take `CC(Cc1ccc(OCCCCOc2ccccc2)cc1)NCCCn1ccnc1` (stereo not given): the IFI was 32.6%.
With `CC[C@H]1CN2CC[C@H]1C[C@H]2[C@H](O)c1cc(N2CCCC(CO)C2)nc2ccc(OC)cc12` (stereo not given in full) the figure was 0%; with `COc1cccc(C(=O)C2CC2CN2CC=C(c3c(C)[nH]c4ccccc34)CC2)c1` (stereo not given), 3.74%.
As for `N#Cc1c(F)cc(N2CCC(NCC[C@H](N)Cc3ccc(F)c(F)c3)CC2)cc1F`, the figure is 21.9%.
With `CC(=O)N(Cc1cccc(-c2cccc(CNCc3ccc4c(c3)OCO4)c2)c1)C1CCN(Cc2ccccc2)CC1` the figure was 4.51%; with `CC(Cc1ccc(Oc2ccccc2)cc1)NCC(O)c1cccc(C(F)(F)F)c1` (stereo not given), 4.96%; with `CC(Cc1ccc(OCc2ccccc2)cc1)NCC(O)c1cccc(Cl)c1` (stereo not given), 15.6%.
`O=C(C=Cc1ccc(F)c(Br)c1)N1CCC(CN2CCC(c3c[nH]c4ccccc34)CC2)CC1` had an IFI of 6.62%.
With `CC(Cc1ccc(OCc2ccc(CCN(C)C)cc2)cc1)NCCc1cccc(Cl)c1` (stereo not given) the figure was 5.84%; with `COc1cccc(CN2CCC(CCOC(c3ccccc3)c3ccccc3)CC2)c1O`, 3.1%; with `CC(Cc1ccc(OCCOc2ccccc2)cc1)NCC(O)c1cccc(Cl)c1` (stereo not given), 6.38%.
`CC(Cc1ccc(OCCCCOc2ccccc2)cc1)NCCCN1CCOCC1` (stereo not given) had an IFI of 30.1%.
Compound `CC(Cc1ccc(NC(=O)CCCc2ccccc2)cc1)NCCc1cccc(Cl)c1` (stereo not given) came in with an IFI of 4.29%.
As for `Cc1cc(NC(=O)[C@@H](Nc2ccc(C#N)c3ccccc23)C2CCCCC2)ccc1F`, the figure is 3.85%; as for `CC[C@H]1CN2CC[C@H]1C[C@H]2[C@H](O)c1cc(-c2ccccc2C)nc2ccc(OC)cc12`, 5.44%.
As for `O=C(Nc1ccccc1C(F)(F)F)NC1CCC(CN2CCC(c3c[nH]c4ccccc34)CC2)CC1` (stereo not given), the figure is 4.29% and 2.14%; as for `COC(=O)c1ccc(CC(C)NCC(O)c2cccc(OCc3ccccc3)c2)cc1` (stereo not given), 5.76%; as for `O=C(NCc1ccccc1)c1nn(CCCN2CCC3(CC2)C(=O)NCN3c2ccccc2)cc1-c1ccc(Cl)c(Cl)c1`, 24.3%.
Regarding `COc1cccc(CC(C)NCC(O)c2cccc(Cl)c2)c1` (stereo not given), the IFI stood at 1.44%.
With `CC(C)CNCc1ccc(-c2cccc(CN(C(=O)CCC3CCCC3)C3CCN(Cc4ccccc4)CC3)c2)cc1` the figure was 9.29%.
As for `CCCCCCC(C)(C)c1cc(O)c2c3c(c(=O)oc2c1)CCN(Cc1ccccc1)C3`, the figure is 2.22%.
With `CC(Cc1ccc(NC(=O)CCNCc2ccccc2)cc1)NCCc1cccc(Cl)c1` (stereo not given) the figure was 32.4%; with `O=C(NCc1ccc(S(=O)(=O)N2CCC(CN3CCC(c4c[nH]c5ccccc45)CC3)CC2)s1)c1ccccc1`, 6.85%; with `O=C(NC1CCC(CN2CCC(c3c[nH]c4ccccc34)CC2)CC1)c1cc2cccc([N+](=O)[O-])c2[nH]1` (stereo not given), 3.65%.
As to `CCC1(C)N=C(N)N=C(N)N1c1ccc(Cl)cc1` (stereo not given), the IFI is 0%.
With `CNCCCCCCOc1ccc(CC(C)NCC(O)c2cccc(C(F)(F)F)c2)cc1` (stereo not given) the figure was 7.8%; with `CNCCN(C)C(=O)Oc1c(Br)c(C)nc(C)c1-c1ccc(Oc2ccc(OC(F)(F)F)cc2)cc1`, 12.4%.
As for `N[C@@H](CCN1CCC(c2cccc(O)c2)CC1)Cc1ccc(F)c(F)c1`, the figure is 12.1%; as for `COc1cccc(O)c1CNCC(O)c1cccc(C(F)(F)F)c1` (stereo not given), 0.78%; as for `CCOC(=O)c1c(CN2CCN(C)CC2)n(Cc2ccccc2)c2cc(Br)c(O)cc12`, 5.56%.
Consider `Cc1nc(C)c(-c2ccc(Oc3ccc(OC(F)(F)F)cc3)cc2)c(OC(=O)N(CCNC(C)C)C(C)C)c1Br`, for which the IFI turned out to be 18%.
As for `COc1ccc(N(c2nc(-c3cc(Cl)ccc3Cl)cs2)C2CCNCC2)cc1`, the figure is 23.1%.
As for `O=C(C=Cc1ccc(Br)cc1)NC1CCC(CN2CCC(c3c[nH]c4ccccc34)CC2)CC1` (stereo not given), the figure is 6.38%; as for `CC1CN=C(Nc2ncc(Cl)cc2Cl)N1` (stereo not given), 0.7%; as for `CN(C(=O)OCc1ccccc1)C1CCC(CCN2CCC3(CC2)C(=O)NCN3c2cccc(C(F)(F)F)c2)(c2ccccc2)CC1` (stereo not given), 8.63%.
With `CN1CC=C(c2c[nH]c3ccc(Sc4ccccc4)cc23)CC1` the figure was 3.7%.
In turn, `CN(C)CCc1c[nH]c2ccc(C(=O)Nc3ccc(-c4ccncc4)cc3)cc12` displayed an IFI of 5.19%.
As for `Cc1csc(-c2ccc3[nH]cc(C4=CCN(C)CC4)c3c2)n1`, the figure is 0%.
As for `CCCCCOc1ccc(CC(C)NCC(O)c2cccc(Cl)c2)cc1` (stereo not given), the figure is 4.86%.
With `CC(Cc1ccc(OCCCCOc2ccccc2)cc1)NCCc1ccccc1Cl` (stereo not given) the figure was 28%; with `O=C(c1cc(C(=O)NCc2ccc(Cl)cc2)c(=O)n(Cc2ccc(Cl)cc2)c1)c1cc(Cl)ccc1O`, 0%; with `CN1C2CCC1c1cc(NC(=O)c3cc(-c4ccc(Cl)cc4)cs3)ccc12` (stereo not given), 13.3%.
`COc1cc(NC(=O)c2nn(CCCN3CCC4(CC3)C(=O)NCN4c3ccccc3)cc2-c2ccc(Cl)c(Cl)c2)cc(OC)c1OC`: the IFI is 15.4%.
As for `Fc1ccc(N(c2nc(-c3cc(F)cc(C(F)(F)F)c3)cs2)C2CCNCC2)cc1`, the figure is 17.1%; as for `O=C(Nc1ccc(Cl)c(Cl)c1)N1CCC(CN2CCC(c3c[nH]c4ccccc34)CC2)CC1`, 4.23%.
With `O=C(/C=C/c1ccccc1Cl)NC1CCC(CN2CCC(c3c[nH]c4ccccc34)CC2)CC1` (stereo not given) the figure was 5.04% and 6.94%; with `COC(C(=O)OCCC1CCCN1C)(c1ccccc1)C1CCCCC1` (stereo not given), 1.45%; with `CC(Cc1ccc(OCCCCOc2ccccc2)cc1)NCCCc1nc2ccccc2[nH]1` (stereo not given), 33.3%.
As for `CC(=O)C1(c2ccccc2)CCN(CCC(NC(=O)c2cc(C(F)(F)F)cc(C(F)(F)F)c2)c2ccc(Cl)c(Cl)c2)CC1` (stereo not given), the figure is 1.45%.
On to `c1ccc(C(OCCC2CCN(Cc3cccc4cccnc34)CC2)c2ccccc2)cc1`, for which the IFI was 3.1%.
On to `COc1ccc(C2CNCc3c2cc(OC)c(OC)c3Cl)cc1` (stereo not given), for which the IFI was 2.94%.
As for `O=C(Nc1cc(C(F)(F)F)cc(C(F)(F)F)c1)c1cc(Cl)ccc1O`, the figure is 33.3%; as for `CC(Cc1ccc(OCCCCOc2ccccc2)cc1)NCCC1CCCN1C` (stereo not given), 32.5%.
With `CCCCCc1cc(O)c2c(c1)OC(C)(C)CC2C1=CCN(Cc2ccccc2)CC1` (stereo not given) the figure was 2.86%.
As for `O=C1NCN(c2ccc(O)cc2)C12CCN(CCCC(c1ccc(F)cc1)c1ccc(F)cc1)CC2`, the figure is 4.32%; as for `CC(=O)Nc1ccc2[nH]cc(C3CCN(CC4CCN(C(=O)/C=C/c5ccc(Cl)c(Cl)c5)CC4)CC3)c2c1`, 1.46%; as for `CCCCCCCCNCC(O)c1ccc(Cl)c(Cl)c1` (stereo not given), 11.1%.
In the case of `COc1cccc(CCNC(C)Cc2ccc(OCCCCOc3ccccc3)cc2)c1` (stereo not given), the IFI stood at 31%.
With `C[C@H](Cc1ccc(OCCCCCCOc2ccccc2)cc1)NC[C@@H](O)c1cc(Br)no1` the figure was 13.5%; with `COc1ccc(C=CC(=O)NC2CCC(CN3CCC(c4c[nH]c5ccccc45)CC3)CC2)cc1` (stereo not given), 7.19% and 5.04%; with `CC(Cc1ccc(Oc2ccc(Cl)cc2)cc1)NCC(O)c1cccc(Cl)c1` (stereo not given), 7.3%.
With `O=C1Nc2cccc3c2C1(CCCCN1CC=C(c2c[nH]c4ncccc24)CC1)CCC3` (stereo not given) the figure was 4.41%; with `O=C1c2ccccc2CCC1CCN1CC=C(c2c[nH]c3ccccc23)CC1` (stereo not given), 2.92%.
With `O=C(c1cc(C(F)(F)F)cc(C(F)(F)F)c1)N1CCC(CCN2CCC3(CC2)C(=O)NCN3c2ccccc2)CC1Cc1ccc(Cl)c(Cl)c1` (stereo not given) the figure was 20%; with `C[C@H](Cc1ccc(OCCCCCCOc2ccccc2)cc1)NC[C@H](O)c1cccc(Cl)c1`, 7.64%.
`Cn1nc(C(F)(F)F)cc1-c1ccc(C(=O)NC2CCC(CN3CCC(c4c[nH]c5ccccc45)CC3)CC2)s1` (stereo not given) displayed an IFI of 6.16%.
`CNCCCN(C)C(=O)Oc1c(Br)c(C)nc(C)c1-c1ccc(Oc2ccc(OC(F)(F)F)cc2)cc1` registered an IFI of 7.41%.

Source of the values: ChEMBL document CHEMBL1157539, “Thousands of chemical starting points for antimalarial lead identification” (Nature, 2010).
